Measured values as given in PubChem BioAssay AID1159580 (chemical genetic matrix, 2015).
Where “and” joins values, the source holds several entries; their conditions need not be identical. Equal entries are not always repeated. Out of some 5,500 compounds screened, about 2,000 (36%) were called active. Inconclusive results (about 18%) are left out. Cut-off read from the data, not from the text of the source: active = normalized growth mostly below about 0.91 (no sharp cut-off); inconclusive = no clear call, values can overlap the other calls; inactive = mostly above about 0.92. The list shows a part of the results.

Assay: chemical genetic growth profiling, strain panel (AID 1159580);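 note: tested at 20 µM; growth read once vehicle control cultures reached saturation at 30 °C; 1 = growth at the plate median or of vehicle wells; lower values mean less growth of the strain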
Conditions: S. cerevisiae deletion strains, growth OD

Measured: normalized growth

CCC(=O)OCC(=O)[C@@]1(OC(=O)CC)[C@@H](C)CC2C3CCC4=CC(=O)C=C[C@]4(C)C3(F)[C@@H](O)C[C@@]21C (stereo partly drawn)
0.761 (active) and 1.01 (inactive): locus YJL095W, strain BCK1, stronger effect = lower value
0.896 (active) and 0.998 (inactive): locus YHR030C, strain SLT2, stronger effect = lower value
active: locus YAL013W, strain DEP1, stronger effect = lower value 0.876 | locus YBR021W, strain FUR4, stronger effect = lower value 0.779 | locus YDL035C, strain GPR1, stronger effect = lower value 0.846 | locus YDL134C, strain PPH21, stronger effect = lower value 0.844 | locus YDR162C, strain NBP2, stronger effect = lower value 0.708 | locus YER167W, strain BCK2, stronger effect = lower value 0.881 | locus YGR135W, strain pre9, stronger effect = lower value 0.863 | locus YGR252W, strain gcn5, stronger effect = lower value 0.71 | locus YIL066C, strain RNR3, stronger effect = lower value 0.806
inactive: locus YAL021C, strain ccr4, stronger effect = lower value 0.958 | locus YAL026C, strain drs2, stronger effect = lower value 1 | locus YAL030W, strain snc1, stronger effect = lower value 1 | locus YBL061C, strain skt5, stronger effect = lower value 1.01 | locus YBR009C, strain hhf1, stronger effect = lower value 0.999 | locus YBR023C, strain chs3, stronger effect = lower value 1.01 | locus YBR171W, strain sec66, stronger effect = lower value 1 | locus YBR229C, strain ROT2, stronger effect = lower value 0.925 | locus YBR231C, strain swc5, stronger effect = lower value 1.01 | locus YBR279W, strain paf1, stronger effect = lower value 1.01 | locus YCL011C, strain gbp2, stronger effect = lower value 0.988 | locus YCL016C, strain dcc1, stronger effect = lower value 1.01 | locus YCL029C, strain bik1, stronger effect = lower value 0.952 | locus YCL061C, strain MRC1, stronger effect = lower value 1.01 | locus YCL069W, strain vba3, stronger effect = lower value 0.996 | locus YCR088W, strain abp1, stronger effect = lower value 0.997 | locus YDL005C, strain med2, stronger effect = lower value 0.994 | locus YDL040C, strain nat1, stronger effect = lower value 1 | locus YDL074C, strain BRE1, stronger effect = lower value 0.793 | locus YDL101C, strain DUN1, stronger effect = lower value 0.95 | locus YDL185W, strain tfp1, stronger effect = lower value 0.927 | locus YDL192W, strain arf1, stronger effect = lower value 0.927 | locus YDR001C, strain nth1, stronger effect = lower value 0.991 | locus YDR069C, strain doa4, stronger effect = lower value 0.993 | locus YDR101C, strain arx1, stronger effect = lower value 0.948 | locus YDR137W, strain rgp1, stronger effect = lower value 1.01 | locus YDR150W, strain NUM1, stronger effect = lower value 0.974 | locus YDR159W, strain sac3, stronger effect = lower value 1.01 | locus YDR195W, strain ref2 1 | locus YDR297W, strain sur2, stronger effect = lower value 0.996 | locus YDR318W, strain mcm21, stronger effect = lower value 0.945 | locus YDR334W, strain swr1, stronger effect = lower value 1.01 | locus YDR335W, strain msn5, stronger effect = lower value 0.998 | locus YDR388W, stronger effect = lower value 0.947 | locus YDR392W, strain spt3, stronger effect = lower value 0.988 | locus YDR502C, strain sam2, stronger effect = lower value 0.926 | locus YEL003W, strain gim4, stronger effect = lower value 0.996 | locus YEL037C, strain rad23, stronger effect = lower value 0.987 | locus YEL061C, strain CIN8 (second series), stronger effect = lower value 0.989 | locus YEL061C, strain CIN8, stronger effect = lower value 0.935 | locus YER015W, strain faa2, stronger effect = lower value 0.995 | locus YER016W, strain bim1, stronger effect = lower value 1.01 | locus YER110C, stronger effect = lower value 0.952 | locus YER111C, strain swi4, stronger effect = lower value 0.999 | locus YER155C, strain BEM2 (second series), stronger effect = lower value 1.01 | locus YER155C, strain BEM2, stronger effect = lower value 0.963 | locus YFR010W, strain ubp6, stronger effect = lower value 0.993 | locus YGL078C, strain dbp3, stronger effect = lower value 0.975 | locus YGL086W, strain mad1, stronger effect = lower value 0.954 | locus YGL167C, strain pmr1, stronger effect = lower value 1 | locus YGL173C, strain kem1, stronger effect = lower value 1 | locus YGL227W, strain vid30, stronger effect = lower value 0.995 | locus YGL240W, strain doc1, stronger effect = lower value 1 | locus YGL248W, strain PDE1, stronger effect = lower value 0.943 | locus YGL253W, strain hxk2, stronger effect = lower value 1.03 | locus YHR013C, strain ard1, stronger effect = lower value 1.01 | locus YHR027C, strain rpn1, stronger effect = lower value 1 | locus YHR079C, strain IRE1 (second series), stronger effect = lower value 0.974 | locus YHR079C, strain IRE1, stronger effect = lower value 1.02 | locus YHR094C, strain hxt1, stronger effect = lower value 0.965 | locus YHR129C, strain ARP1, stronger effect = lower value 0.943 | locus YHR142W, strain chs7, stronger effect = lower value 0.988 | locus YHR200W, strain rpn10, stronger effect = lower value 0.929 | locus YIL073C, strain SPO22, stronger effect = lower value 0.825 | locus YIL125W, strain kgd1, stronger effect = lower value 0.971 | locus YIR030C, strain dcg1, stronger effect = lower value 0.959 | locus YJL092W, strain hpr5, stronger effect = lower value 0.996 | locus YJL095W, strain BCK1 (second series), stronger effect = lower value 1 | locus YJL115W, strain asf1, stronger effect = lower value 0.999 | locus YJL129C, strain trk1, stronger effect = lower value 0.951 | locus YJL134W, strain LCB3, stronger effect = lower value 0.961 | locus YJL154C, strain vps35, stronger effect = lower value 0.981 | locus YJL164C, strain tpk1, stronger effect = lower value 1 | locus YJL166W, strain qcr8, stronger effect = lower value 0.997 | locus YJL168C, strain set2, stronger effect = lower value 0.956 | locus YJL187C, strain SWE1 (second series), stronger effect = lower value 0.942 | locus YJL187C, strain SWE1, stronger effect = lower value 0.996
